CHX counter: counter-screen hit for Shiga toxin inhibitors, cycloheximide | cell reporter, cycloheximide protein synthesis inhibition counterscreen | max response, % | actives 12% (n = 300,000); in the data active = max response mostly above about 13%, no sharp cut-off; inactive = mostly below about 14%; also: read at 38.3 µM for the half of the compounds with a filed dose; 0% is about no effect
Pf growth 48h: inhibits P. falciparum growth in the first generation, 48 h. Potency, µM (series often up to 28.7 µM), without a hit: at the top dose activity change, negative = inhibition, actives largely listed as inhibitors. actives 5.9% (n = 310,000). P. falciparum luciferase growth in erythrocytes, 48 h. AID 504832; active = well fitted inhibition curve with a large enough effect; inconclusive = small, poorly fitted or top-dose-only effect, or another doubt; inactive = no such curve, though single readings can be large or run the other way; also: potency is read from the fitted curve at half-maximal effect; % is scaled to controls: 0 for no effect and ±100 for the full control effect
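A one-generation exposure of luciferase-tagged malaria parasites in RPMI 1640/Albumax erythrocyte culture, 37 C and 5% CO2. Inhibition is inferred from decreased luminescence after adding detection reagent.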
Shiga toxin inh: inhibitors of Shiga toxin in Vero cells; AID 2315; inhibition, % at 38.7 µM; actives 9.2% (n = 290,000); Vero cells, Shiga toxin protein synthesis inhibition reporter; in the data active = inhibition mostly above about 28%, no sharp cut-off; inactive = mostly below about 43%; also: 0% is about no effect
SARS PLpro yeast: blocks SARS-CoV papain-like protease in a yeast assay. S. cerevisiae expressing SARS-CoV PLpro, growth rescue. Potency, µM (doses to about 32.9 µM), inactives show top-dose activity, positive = growth rescue, actives largely listed as activators. actives 0.19% (n = 330,000); also: potency is read from the fitted curve at half-maximal effect; 0% is about no effect; nearly all actives have a fitted effect of over 55% in size
NS1 function inh: influenza NS1 inhibition. actives 0.4% (n = 270,000). Potency, µM (top dose mostly 46.1 µM), for the others: at the highest dose activity, positive = more growth. AID 2326; also: potency is read from the fitted curve at half-maximal effect; actives are rising curves; nearly all actives have a fitted effect of over 50% in size
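Compounds were scored for reversing the slow growth caused by influenza A NS1 in S. cerevisiae, measured by optical density at 600 nm. Assay medium contained 2% galactose at pH 6.0; NS1-free yeast of the same strain were the positive control.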
Pf growth 96h: P. falciparum growth inhibition at 96 hour, primary screen for plastid delayed-death inhibitors. P. falciparum luciferase reporter growth, 96 h. Potency, µM (highest dose often 28.7 µM), for inactives: at the top dose activity change, negative = inhibition, actives largely listed as inhibitors. AID 504834. actives 6.9% (n = 320,000); active = well fitted inhibition curve with a large enough effect; inconclusive = small, poorly fitted or top-dose-only effect, or another doubt; inactive = no such curve, though single readings can be large or run the other way; also: potency is read from the fitted curve at half-maximal effect; % is scaled to controls: 0 for no effect and ±100 for the full control effect
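P. falciparum expressing integrated firefly luciferase grown in erythrocytes (2% hematocrit, 0.05% parasitemia final) with compounds for 96 hours at 37 C, 5% CO2. Growth inhibition read as loss of luminescence after adding luciferase detection reagent.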
Numbers without * were called inactive; [ ] = another dose, or the depositor's remark. The list is not random: actives were taken first. Their share in the collection is about 21%. Unless noted, calls follow the shape of the full dose curve.

`CCCNC(=O)c1ccc2c(=O)c(O)c(-c3ccc(F)cc3)[nH]c2c1` gave CHX counter -1, Pf growth 48h -9%, Shiga toxin inh -4, SARS PLpro yeast 13µM*, NS1 function inh -2% and Pf growth 96h inconclusive.
For O=C(Nc1ccnn1C1CCN(Cc2cccc(OCCO)c2)CC1)C1CCOC1 (stereo unspecified) the results were CHX counter -2, Pf growth 48h -9%, Shiga toxin inh 16, SARS PLpro yeast 2%, NS1 function inh 8% and Pf growth 96h 5.2µM*.
`COc1ccc(C(CNC(=O)COc2ccc(Cl)cc2C)N2CCCCC2)cc1` (stereo unspecified) gave CHX counter 2, Pf growth 48h 12µM*, Shiga toxin inh 26, SARS PLpro yeast 1%, NS1 function inh -3% and Pf growth 96h -29%.
`CCOC(=O)c1ccc(NC(=O)COC)cc1` gave CHX counter 11*, Pf growth 48h 48%, Shiga toxin inh 35*, SARS PLpro yeast -6%, NS1 function inh -26% and Pf growth 96h 15µM*.
For Cc1cc(NCCCn2ccnc2)n2nc(C)c(-c3ccc(Cl)cc3)c2n1 the results were CHX counter 26*, Shiga toxin inh 36, SARS PLpro yeast 16%, NS1 function inh -2% and Pf growth 96h 2%.
Screening Cc1cccc(-c2cc3c(nn2)-c2ccccc2C3=O)c1 returned CHX counter 30*, Pf growth 48h 1.3µM*, Shiga toxin inh 48*, SARS PLpro yeast -8% and NS1 function inh -63%.
COC(=O)c1ccc(C(=O)OC)c(NC(=S)N2CCN(C(=O)C3CCCO3)CC2)c1 (stereo unspecified) was read as CHX counter 2, Pf growth 48h -2%, Shiga toxin inh -11, SARS PLpro yeast 0%, NS1 function inh 1% and Pf growth 96h 4%.
O=C1/C(=C/N(C(=O)c2ccco2)c2ccc(Cl)cc2)Sc2ccccc21 was read as CHX counter 39*, Pf growth 48h 92%, Shiga toxin inh 91*, SARS PLpro yeast -12%, NS1 function inh -19% and Pf growth 96h 0%.
For COc1ccccc1-n1c(SCC(=O)NC2CCS(=O)(=O)C2)nc2cc([N+](=O)[O-])ccc21 (stereo unspecified) the results were CHX counter -3, Pf growth 48h inconclusive, Shiga toxin inh -5, SARS PLpro yeast -4%, NS1 function inh -4% and Pf growth 96h inconclusive.
Screening Cc1snc(SCC(=O)c2ccc([N+](=O)[O-])cc2)c1C#N returned CHX counter 30*, Pf growth 48h inconclusive, Shiga toxin inh 64*, SARS PLpro yeast -13% and Pf growth 96h 0%.
`Cc1ccc(C(=O)Nc2cccc(C(F)(F)F)c2)cc1Nc1ccccn1` gave CHX counter -2, Pf growth 48h inconclusive, Shiga toxin inh -2, SARS PLpro yeast -3%, NS1 function inh -4% and Pf growth 96h -1%.
`Cc1cccc(/C(N)=N/OC(=O)N2CCOCC2)c1` gave CHX counter 24*, Pf growth 48h inconclusive, Shiga toxin inh 101*, SARS PLpro yeast -19%, NS1 function inh -2% and Pf growth 96h 2.6µM*.
Screening COc1ccc(-c2cc3c(nn2)-c2ccccc2C3=O)cc1 returned CHX counter -4, Pf growth 48h 19%, Shiga toxin inh -25, SARS PLpro yeast -2% and Pf growth 96h 1.9µM*.
CC(=O)c1ccc2noc(-c3ccc(C)cc3)c2c1 was read as CHX counter 14, Pf growth 48h 400%, Shiga toxin inh 26, SARS PLpro yeast -4% and Pf growth 96h inconclusive.
For CC1(C)O[C@H]2[C@@H](O1)[C@@H](On1nnc3ccc(Cl)cc31)O[C@@H]2[C@@H]1COC(C)(C)O1 the results were NS1 function inh -3%.
CC(=O)N1c2ccc(S(=O)(=O)N3CCCC(C(=O)N4CCCCC4)C3)cc2CC1C (stereo unspecified) was read as CHX counter -2, Pf growth 48h inconclusive, Shiga toxin inh -5, SARS PLpro yeast 4%, NS1 function inh -17% and Pf growth 96h 10µM*.
O=C(Cc1ccc(S(=O)(=O)N2CCOCC2)s1)Nc1cc(Cl)ccc1Cl was read as Pf growth 48h 13µM*, SARS PLpro yeast 0% and Pf growth 96h inconclusive.
For CC1=CC(C)(C)N2C(=O)C3(SCC(=O)N3c3ccc(F)cc3)c3cc(C)cc1c32 (stereo unspecified) the results were CHX counter -4, Shiga toxin inh -18, SARS PLpro yeast -42%, NS1 function inh -11% and Pf growth 96h 4.1µM*.
Screening Nc1nc(=S)c2[nH]cnc2[nH]1 returned Pf growth 48h 8.3µM* and Pf growth 96h inconclusive.
COc1cccc(CC2(CO)CCN(Cc3cnc(N4CCOCC4)s3)CC2)c1 was read as CHX counter -1, Pf growth 48h -26%, Shiga toxin inh -12, SARS PLpro yeast 0%, NS1 function inh 0% and Pf growth 96h 37%.
For CC(=O)O[C@H]1C(=O)[C@@]2(C)[C@H]([C@H](OC(=O)c3ccccc3)[C@]3(O)C[C@H](OC(=O)[C@H](O)[C@@H](NC(=O)c4ccccc4)c4ccccc4)C(C)=C1C3(C)C)[C@]1(OC(C)=O)CO[C@@H]1C[C@@H]2O the results were Pf growth 48h 0.074µM*, SARS PLpro yeast 4% and Pf growth 96h 0.059µM*.
CC1CCCN(C(=O)CN(C)S(=O)(=O)c2ccc3c(c2)c(=O)n(C)c(=O)n3C)C1 (stereo unspecified) was read as CHX counter -1, Pf growth 48h inconclusive, Shiga toxin inh -1, SARS PLpro yeast 4%, NS1 function inh 5% and Pf growth 96h 32%.
`CC(=O)c1ccc(OC(=O)CCc2nc3ccccc3s2)cc1` gave CHX counter 3, Pf growth 48h 7%, Shiga toxin inh 52, SARS PLpro yeast 0% and Pf growth 96h 9%.
Cc1ccc(-c2cc(NC(=O)CCl)n(-c3ccccc3)n2)cc1 was read as CHX counter 53*, Pf growth 48h 10%, Shiga toxin inh 62, SARS PLpro yeast 9%, NS1 function inh -161% and Pf growth 96h 4%[5.75 µM].
`CCCC(=O)Nc1sc(C)c(C)c1C(=O)Nc1cccc(C)c1` gave CHX counter -3, Pf growth 48h inconclusive, Shiga toxin inh 10, SARS PLpro yeast -1%, NS1 function inh 0% and Pf growth 96h 17%.
CSCc1c(C(=O)NC2CCCc3ccccc32)oc2ccccc12 (stereo unspecified) was read as CHX counter -2, Pf growth 48h 1%, Shiga toxin inh 16, SARS PLpro yeast 4%, NS1 function inh 7% and Pf growth 96h 6%[5.75 µM].
For Cc1ccc(OCC(=O)NC(=S)Nc2cccc(C)n2)cc1 the results were CHX counter 3, Pf growth 48h -18%, Shiga toxin inh 15, SARS PLpro yeast -24%, NS1 function inh -8% and Pf growth 96h 351%.
`COc1ccc(C(=O)/C=C/c2ccccc2C(F)(F)F)cc1` gave CHX counter 26*, Pf growth 48h inconclusive, Shiga toxin inh 29, SARS PLpro yeast -6%, NS1 function inh -34% and Pf growth 96h inconclusive.

High-throughput results (PubChem BioAssay)
